These results are taken from PubChem BioAssay (EPA / NIEHS).

Records with an inconclusive call do not appear. Calls of active or inactive are those of the source. How the source made its calls: active means hit-call score of the fitted dose curve at least 0.9, where 1 is the maximum; inconclusive means response in the unintended direction; inactive means score below 0.9.

Chain of human Adrenergic, Alpha 2A Receptor (Adra2A), ADRA2A (gene 150) (P08913 whole entry, looked up): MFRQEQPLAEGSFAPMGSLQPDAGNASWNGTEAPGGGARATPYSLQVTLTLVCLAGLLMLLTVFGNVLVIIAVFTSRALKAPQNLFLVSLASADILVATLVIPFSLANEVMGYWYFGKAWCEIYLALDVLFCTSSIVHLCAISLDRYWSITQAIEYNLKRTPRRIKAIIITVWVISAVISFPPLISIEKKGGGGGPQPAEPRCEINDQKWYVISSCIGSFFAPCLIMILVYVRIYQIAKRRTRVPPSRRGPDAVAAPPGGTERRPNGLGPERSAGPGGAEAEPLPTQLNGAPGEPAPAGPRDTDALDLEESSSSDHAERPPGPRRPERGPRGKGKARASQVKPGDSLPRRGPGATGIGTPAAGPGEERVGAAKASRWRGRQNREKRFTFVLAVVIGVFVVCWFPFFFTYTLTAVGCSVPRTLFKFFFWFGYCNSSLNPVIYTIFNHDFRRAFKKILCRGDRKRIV
Chain of human Serotonin, 5-Hydroxytryptamine Receptor 6 (5HT6), HTR6 (gene 3362) (P50406 whole entry, looked up): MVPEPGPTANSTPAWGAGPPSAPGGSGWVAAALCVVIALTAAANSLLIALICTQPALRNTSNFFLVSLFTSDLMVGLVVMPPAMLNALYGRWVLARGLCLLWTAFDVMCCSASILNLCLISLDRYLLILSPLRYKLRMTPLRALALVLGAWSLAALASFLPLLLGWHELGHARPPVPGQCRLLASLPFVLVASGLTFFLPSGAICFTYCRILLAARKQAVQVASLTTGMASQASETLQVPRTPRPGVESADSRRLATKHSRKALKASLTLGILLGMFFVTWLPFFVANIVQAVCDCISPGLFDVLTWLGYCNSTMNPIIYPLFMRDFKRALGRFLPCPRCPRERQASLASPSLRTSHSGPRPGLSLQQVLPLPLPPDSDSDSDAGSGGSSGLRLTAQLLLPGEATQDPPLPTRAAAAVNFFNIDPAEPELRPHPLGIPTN
Chain of human Adenosine A2a Receptor (AdoRA2a), ADORA2A (gene 135) (P29274 whole entry, looked up): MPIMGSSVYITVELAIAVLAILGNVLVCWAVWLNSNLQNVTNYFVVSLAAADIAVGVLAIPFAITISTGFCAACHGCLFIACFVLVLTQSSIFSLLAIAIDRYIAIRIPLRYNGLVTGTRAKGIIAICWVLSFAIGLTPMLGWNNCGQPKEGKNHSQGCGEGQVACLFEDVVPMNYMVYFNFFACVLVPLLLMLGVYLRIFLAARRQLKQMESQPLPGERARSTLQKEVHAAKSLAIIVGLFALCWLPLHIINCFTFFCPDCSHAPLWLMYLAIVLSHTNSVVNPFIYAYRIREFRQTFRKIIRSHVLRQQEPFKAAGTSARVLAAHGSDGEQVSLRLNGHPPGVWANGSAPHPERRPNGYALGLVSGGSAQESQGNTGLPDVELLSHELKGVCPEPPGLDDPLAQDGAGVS
Chain of human Serotonin, 5-Hydroxytryptamine Receptor 7 (5HT7), HTR7 (gene 3363) (P34969 whole entry, looked up): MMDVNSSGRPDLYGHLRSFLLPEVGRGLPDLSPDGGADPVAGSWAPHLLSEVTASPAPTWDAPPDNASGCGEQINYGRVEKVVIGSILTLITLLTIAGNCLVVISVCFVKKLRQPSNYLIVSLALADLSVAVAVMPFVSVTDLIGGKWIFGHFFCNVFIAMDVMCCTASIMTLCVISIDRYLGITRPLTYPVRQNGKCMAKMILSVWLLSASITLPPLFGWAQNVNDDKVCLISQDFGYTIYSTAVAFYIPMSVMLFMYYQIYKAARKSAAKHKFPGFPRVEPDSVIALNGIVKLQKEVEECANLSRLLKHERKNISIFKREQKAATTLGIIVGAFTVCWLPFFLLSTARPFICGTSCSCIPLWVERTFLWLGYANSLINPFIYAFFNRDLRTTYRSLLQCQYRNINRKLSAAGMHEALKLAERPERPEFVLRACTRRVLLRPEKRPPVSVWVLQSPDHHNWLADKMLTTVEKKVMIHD
Chain of human Adrenergic, Beta 1 Receptor (Adrb1), ADRB1 (gene 153) (P08588 whole entry, looked up): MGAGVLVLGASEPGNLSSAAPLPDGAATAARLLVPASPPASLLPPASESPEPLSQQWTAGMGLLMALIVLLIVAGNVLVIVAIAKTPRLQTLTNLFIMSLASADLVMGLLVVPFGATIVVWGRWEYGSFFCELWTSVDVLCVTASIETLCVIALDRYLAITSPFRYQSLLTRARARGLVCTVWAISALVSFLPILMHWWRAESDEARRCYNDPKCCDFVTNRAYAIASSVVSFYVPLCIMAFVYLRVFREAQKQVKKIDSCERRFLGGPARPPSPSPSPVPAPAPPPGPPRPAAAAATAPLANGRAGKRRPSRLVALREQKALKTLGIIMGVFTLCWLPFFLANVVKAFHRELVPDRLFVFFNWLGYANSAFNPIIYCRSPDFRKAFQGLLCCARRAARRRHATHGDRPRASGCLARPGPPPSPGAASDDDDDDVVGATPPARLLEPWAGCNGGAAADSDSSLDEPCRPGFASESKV

The target in one experiment is human Serotonin, 5-Hydroxytryptamine Receptor 6 (5HT6), HTR6 (gene 3362) (UniProt P50406). Nature of the experiment: NVS_GPCR_h5HT6: NovaScreen (NVS) G Protein-Coupled Receptor Assay for human Serotonin, 5-Hydroxytryptamine Receptor 6 (5HT6) (AID 2283253). The gist of the method:
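Radioligand binding to 5HT6 in HEK293-derived membranes, cell-free, 1 h after dosing; bound ligand measured by filter-based scintillation counting. Primary screen in duplicate at 25 uM; actives retested in concentration series.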
As for `CCCCCOC(=O)c1ccccc1C(=O)OCCCCC`, the outcome was inactive.

For `CCC[CH2][Sn]([Cl])([CH2]CCC)[CH2]CCC`, the AC50 is 5.51 µM (active).

In the case of `[Cl-].[Cl-].[Hg+2]`, the AC50 is 1.56 µM (active).

With `O=[N+]([O-])c1ccc(Oc2ccc(Cl)cc2Cl)cc1`, the outcome was inactive.

With `CCOC(=O)[C@]1(c2ccccc2)Oc2ccccc2[C@@H]1N`, the AC50 was 0.824 µM (active).

A further experiment deals with human Adenosine A1 Receptor (AdoRA1), ADORA1 (gene 134) (UniProt P30542). Description: NVS_GPCR_hAdoRA1: NovaScreen (NVS) G Protein-Coupled Receptor Assay for human Adenosine A1 Receptor (AdoRA1) (AID 2283254). An outline of the steps: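 Hum. cortical membranes + radioligand, cmpd 1 h; filtration, scintillation count. Readout = decrease vs DMSO. Primary 25 uM dup; hits → conc. series.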
Chain of human Adenosine A1 Receptor (AdoRA1), ADORA1 (gene 134) (P30542 whole entry, looked up): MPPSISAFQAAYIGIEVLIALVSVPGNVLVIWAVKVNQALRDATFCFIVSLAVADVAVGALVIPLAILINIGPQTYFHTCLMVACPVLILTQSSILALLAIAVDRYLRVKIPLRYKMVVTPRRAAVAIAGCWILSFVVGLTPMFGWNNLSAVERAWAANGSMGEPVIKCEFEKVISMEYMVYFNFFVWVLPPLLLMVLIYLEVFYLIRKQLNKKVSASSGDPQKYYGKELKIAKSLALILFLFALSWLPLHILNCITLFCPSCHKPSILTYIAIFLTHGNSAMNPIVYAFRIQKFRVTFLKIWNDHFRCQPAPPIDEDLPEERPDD
For `Cc1cccc(N)c1N`, the AC50 is 8.22 µM (active).

As to `Nc1ccc(N=Nc2ccccc2)cc1`, the result was inactive.

Regarding `COP(=S)(OC)SCN1C(=O)c2ccccc2C1=O`, the AC50 is 13.7 µM (active).

With `CCC[CH2][Sn]([Cl])([CH2]CCC)[CH2]CCC`, the AC50 is 25 µM (active).

The next experiment has as its target human Serotonin, 5-Hydroxytryptamine Receptor 7 (5HT7), HTR7 (gene 3363) (UniProt P34969). Description: NVS_GPCR_h5HT7: NovaScreen (NVS) G Protein-Coupled Receptor Assay for human Serotonin, 5-Hydroxytryptamine Receptor 7 (5HT7) (AID 2283255).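 Further: hits reduce specific radioligand binding relative to DMSO.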 An outline of the steps:
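Radioligand displacement on membranes from CHO cells expressing human 5HT7, 1 h incubation, filter-based scintillation counting. Primary screen used a single 25 uM concentration in duplicate; actives were followed up in concentration series.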
On to `CCCCCCCCn1sccc1=O`, for which the AC50 is 17.9 µM (active).

In the case of `CCN(CC)CCO`, the molecule was classed as inactive.

As to `CCC[CH2][Sn]([Cl])([CH2]CCC)[CH2]CCC`, the concentration at half-maximal activity (AC50) was 0.354 µM (active).

In the case of `CCCCCCCCOC(=O)c1ccc(C(=O)OCCCCCCCC)c(C(=O)OCCCCCCCC)c1`, the molecule was classed as inactive.

As to `[Cl-].[Cl-].[Hg+2]`, the AC50 is 0.928 µM (active).

In the case of `O=C(N[C@H](c1ccccc1)[C@@H]1CN2CCC1CC2)c1c(Cl)ccc(C(F)(F)F)c1Cl`, the AC50 was 28.5 µM (active).

On to `CCOC(=O)[C@]1(c2ccccc2)Oc2ccccc2[C@@H]1N`, for which the AC50 was 0.0948 µM (active).

A further experiment has as its target human Adenosine A2a Receptor (AdoRA2a), ADORA2A (gene 135) (UniProt P29274). Description: NVS_GPCR_hAdoRA2a: NovaScreen (NVS) G Protein-Coupled Receptor Assay for human Adenosine A2a Receptor (AdoRA2a) (AID 2283256). An outline of the steps: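 Cell-free radioligand binding on membranes from HEK293 expressing the receptor; competitive displacement read 1.5 h after dosing by filter-based scintillation counting. Primary screen in duplicate at 25 uM; actives followed in concentration series, with DMSO as baseline.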
In the case of `Cc1cccc(N)c1N`, the AC50 was 4.24 µM (active).

In the case of `CCC[CH2][Sn]([Cl])([CH2]CCC)[CH2]CCC`, the AC50 was 6.46 µM (active).

In the case of `Nc1ccc(Cl)cc1N`, the AC50 was 2.4 µM (active).

With `CCNS(=O)(=O)C(F)(F)C(F)(F)C(F)(F)C(F)(F)C(F)(F)C(F)(F)C(F)(F)C(F)(F)F`, the AC50 was 14.5 µM (active).

On to `[Cl-].[Cl-].[Hg+2]`, for which the AC50 is 5.19 µM (active).

With `CC(C)(O)c1cnn2c(-c3ccc(F)c(-c4c(F)cccc4C#N)c3)cnc2n1`, the AC50 is 0.0738 µM (active).

A further experiment concerns the target human Adrenergic, Alpha 2A Receptor (Adra2A), ADRA2A (gene 150) (UniProt P08913). Nature of the experiment: NVS_GPCR_hAdra2A: NovaScreen (NVS) G Protein-Coupled Receptor Assay for human Adrenergic, Alpha 2A Receptor (Adra2A) (AID 2283257). An outline of the steps:
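Radioligand filter-binding was run on HT29-derived membranes, cell-free, read by scintillation counting 1 h after dosing. Primary screening was in duplicate at 25 uM, with concentration series in follow-up. Loss of signal versus DMSO indicates displacement.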
Regarding `CCCCCCCCn1sccc1=O`, the call was inactive.

Turning to `CCC[CH2][Sn]([Cl])([CH2]CCC)[CH2]CCC`, the AC50 is 3.65 µM (active).

Regarding `[Cl-].[Cl-].[Hg+2]`, the AC50 was 2.23 µM (active).

On to `CCOC(=O)[C@]1(c2ccccc2)Oc2ccccc2[C@@H]1N`, for which the AC50 is 6.2 µM (active).

In another experiment the target is human Adrenergic, Beta 1 Receptor (Adrb1), ADRB1 (gene 153) (UniProt P08588). Description: NVS_GPCR_hAdrb1: NovaScreen (NVS) G Protein-Coupled Receptor Assay for human Adrenergic, Beta 1 Receptor (Adrb1) (AID 2283258). An outline of the steps:
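Cell-free radioligand displacement on receptor from human neuroepithelioma cells; 2 h after dosing, filter-based scintillation counting. Primary screen in duplicate at 25 uM, actives retested in concentration series; loss of signal vs DMSO baseline.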
In the case of `CCCCCCCCn1sccc1=O`, the AC50 is 12.2 µM (active).

On to `CCCCCOC(=O)c1ccccc1C(=O)OCCCCC`, for which the outcome was inactive.

`CCC[CH2][Sn]([Cl])([CH2]CCC)[CH2]CCC`: the AC50 was 1.25 µM (active).

In the case of `CCCCCCCCOC(=O)c1ccc(C(=O)OCCCCCCCC)c(C(=O)OCCCCCCCC)c1`, the call was inactive.

Take `[Cl-].[Cl-].[Hg+2]`: the concentration at half-maximal activity (AC50) is 0.303 µM (active).

Turning to `O=[N+]([O-])c1ccc(Oc2ccc(Cl)cc2Cl)cc1`, the molecule was called inactive.

For the molecule `O=C(N[C@H](c1ccccc1)[C@@H]1CN2CCC1CC2)c1c(Cl)ccc(C(F)(F)F)c1Cl`, the AC50 was 37.5 µM (active).

Turning to `CCOC(=O)[C@]1(c2ccccc2)Oc2ccccc2[C@@H]1N`, the AC50 was 1.41 µM (active).
